In all, about 290,000 compounds went through this assay and about 490 (0.17%) were called active. Rule as the data show it: active = inhibition above about 37%; inactive = the rest. The sample as a whole holds a higher share of actives than the screen did.
Experiment: DNA intercalator displacement agents – biochemical, FID fluorescence, artefact control for HCV NS3 helicase inhibitor project, primary screen (AID 1845);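 also: 0% = vehicle and 100% = reference compound; higher means more ethidium bromide displaced from hairpin DNA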
Conditions: DNA fluorescent intercalator displacement, at 7.9 µM, stronger effect = higher value

SMILES	inhibition
OCCN1CCN(c2nnc(-c3ccccc3)c3ccccc23)CC1	-5.67% (inactive)
CS(=O)(=O)N(CC(=O)N/N=C/c1ccccn1)c1ccc(Oc2ccccc2)cc1	-33.5% (inactive)
Cc1cccc(NC(=O)CCN2CC(C)CC(C)C2)c1 (centres undefined)	6.82% (inactive)
CCOC(=O)c1c(NC(=S)NC(=O)c2ccco2)sc2c1CCCC2	0.98% (inactive)
Cc1cccc(OCC(=O)NCCCNC(=O)c2ccccn2)c1	-16.1% (inactive)
O=C(Cc1ccc(Cl)cc1)NC1CCS(=O)(=O)C1 (centres undefined)	-2.95% (inactive)
COc1ccc(/C=C2\SC(=O)N(CCC(=O)NC3CCS(=O)(=O)C3)C2=O)cc1 (centres undefined)	-25.1% (inactive)
Cc1ccc(C(=O)N/C(=C\c2cn(S(=O)(=O)N(C)C)c3ccccc23)C(=O)N2CCCC2)cc1	-52.8% (inactive)
C#CCOCCOCCOCCNc1nc(N2CCN(C(=O)[C@H](CCCCN)n3cc([C@@H](N)C(C)CC)nn3)CC2)nc(N2CCN(C(=O)[C@H](Cc3ccc(O)cc3)n3cc([C@@H](N)C(C)CC)nn3)CC2)n1 (some centres undefined)	55.6% (active)
COc1ccc(CCNC(=O)CN2C(=O)CCSc3ccccc32)c(OC)c1	-32% (inactive)
CN1CCN(c2ccc(S(=O)(=O)N3CCCCC3)cc2NC(=O)Cc2ccccc2F)CC1	17.4% (inactive)
Clc1nc(NC2CCCC2)nc(N2CCOCC2)n1	-6.99% (inactive)
COc1ccccc1N1CCN(c2ncnc3sc(C)c(-c4ccccc4)c23)CC1	-38.6% (inactive)
CCC1CCCCN1CCCNC(=O)Cn1nc(-c2ccccc2)ccc1=O (centres undefined)	0.11% (inactive)
O=C(O)c1ccc2c(=O)n3c(nc2c1)/C(=C/c1ccc(Cl)c([N+](=O)[O-])c1)CC3	-14.2% (inactive)
Cc1c(Cl)cccc1NC(=O)NCCCN1CCCC1=O	-5.46% (inactive)
O=C1NC(c2ccc(-c3ccccc3[N+](=O)[O-])o2)C(C(=O)c2ccc(Cl)cc2)C(O)(C(F)(F)F)N1 (centres undefined)	-16.8% (inactive)
CC(C)c1nc2cc(C(=O)NC(C)c3cnn(C)c3)ccc2o1 (centres undefined)	-13.1% (inactive)
C#CCOCCOCCOCCNc1nc(N2CCN(C(=O)[C@H](CCC(=O)O)n3cc(C(N)CO)nn3)CC2)nc(N2CCN(C(=O)[C@H](Cc3ccc(O)cc3)n3cc(C(N)[C@H](C)CC)nn3)CC2)n1 (some centres undefined)	6.75% (inactive)
COc1ccc(NC(=O)CSc2nc3ccccc3c(=O)n2C)cc1	-13.4% (inactive)
COc1cccc(N(CC(=O)NC2CCCC2)C(=O)CCCC(=O)Nc2ccccn2)c1	-30.3% (inactive)
COc1cccc(NC(=O)Cn2cnc3sc(C)c(S(=O)(=O)N4CCN(C)CC4)c3c2=O)c1	26.6% (inactive)
CCN(CC)CCOc1ccc2c(c1)C(=NNC(=O)c1ccccn1)c1cc(OCCN(CC)CC)ccc1-2	98.8% (active)
CC(=O)Nc1ccc(Nc2c3ccccc3nc3ccccc23)cc1	70.8% (active)
CN(C)CCCn1c(SCc2ccc(Cl)cc2)nnc1-c1ccncc1	3.61% (inactive)

SMILES	inhibition
Cc1ccc(S(=O)(=O)N(C)C)cc1NC(=O)C1Cc2ccccc2CN1C(=O)c1ccco1 (centres undefined)	-29.3% (inactive)
O=C(NCCN1CCOCC1)c1cc(-c2cccs2)nc2ccccc12	3.9% (inactive)
CCC1CCCCN1CCCNC(=O)c1cc2c(Cl)nc3ccccc3c2s1 (centres undefined)	43.6% (active)
COc1ccc(NC(=O)CN2C(=O)COc3ccc(S(=O)(=O)N4CCOCC4)cc32)c(OC)c1	-13.3% (inactive)
O=C(CNC(=O)OCc1ccccc1)NC1CCCCNC1=O (centres undefined)	0.17% (inactive)
COc1ccc(S(=O)(=O)NNC(=O)Nc2ccc(C)cc2)c(OC)c1	-10.4% (inactive)
O=C(Nc1ccccc1F)c1ccc(Cn2cc(Br)cn2)cc1	-14.8% (inactive)
Cc1cc(-c2nnc(CCC(=O)NC(c3ccccc3)c3ccccc3)o2)no1	-7.1% (inactive)
CCCCNC(=O)C1(O)c2ccccc2NC(=O)N1c1ccc(Cl)cc1 (centres undefined)	-11.7% (inactive)
CC(=O)NC(CC(=O)Nc1nc(-c2ccccc2)c(C(C)=O)s1)c1ccccc1 (centres undefined)	-16.9% (inactive)
COc1ccc(Br)cc1CN(C)CC(=O)Nc1cc([N+](=O)[O-])ccc1OC	0.14% (inactive)
O=C(CNC(=O)[C@@H]1Cc2ccccc2CN1)NC1CCCCC1	0.62% (inactive)
CC1CN(C(=O)CCC(=O)NC2CCN(Cc3ccccc3)CC2)c2ccccc2O1 (centres undefined)	2.82% (inactive)
CC1CN(C(=O)CCC(=O)NCc2cccnc2)c2ccccc2O1 (centres undefined)	-10.2% (inactive)
NC(=O)C1CC(=O)N(c2ccc(OCC(=O)NCc3ccccc3)cc2)C1 (centres undefined)	-4.26% (inactive)
COc1ccc(C(=O)COC(=O)Cn2cnc3c2c(=O)n(C)c(=O)n3C)c(OC)c1	-23% (inactive)
Cc1ccc2c(c1)N(CC(=O)N1CCC(O)CC1)C(=O)CO2	-5.64% (inactive)
COc1ccc(CC(=O)Nc2cc(S(=O)(=O)N3CCCCC3)ccc2N2CCN(C)CC2)cc1	39.2% (active)
Cc1cc(C)c2nc3nc(C)cc(C)c3c(N)c2c1	62.7% (active)
CCC1CCCCN1CCCNC(=O)C1CCC(Cn2c(=O)[nH]c3ccccc3c2=O)CC1 (centres undefined)	2.92% (inactive)
O=C1C(=O)N(CCN2CCOCC2)C(c2cccc(Cl)c2)/C1=C(/O)c1ccc2c(c1)OCO2 (centres undefined)	-31.7% (inactive)
NC(=O)c1cc(S(=O)(=O)NCCCc2ccco2)cs1	-3.13% (inactive)
CSc1ncc(C(=O)Nc2ccc(C)cc2C)c(C)n1	-12.3% (inactive)
CCC(C(=O)NCCC(C)C)N(Cc1ccccc1Cl)C(=O)c1snc(C(N)=O)c1N (centres undefined)	-29.9% (inactive)
